Source: PubChem (National Center for Advancing Translational Sciences (NCATS))
Gal4-VP16 FLuc: counter-screen for ROR gamma inhibitors: Gal4-VP16 reporter | Drosophila S2 Gal4-VP16 UAS-luciferase, luminescence, 20 h | 310,000 tested, 3.5% active | Potency, µM (highest dose often 53.6 µM), most hits filed as inhibitors | AID 2546;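 also: Gal4-VP16 expression switched on by copper sulfate through the metallothionein promoter; nearly all actives have a fitted effect of over 50% in size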
ELG1 repair inh: inhibitors of ELG1-dependent DNA repair in HEK293T cells; AID 504467; 330,000 tested, 2.3% active; HEK293T ELG1-luciferase reporter, luminescence, 16 h; DNA damage induced by 5-fluorouridine; Potency, µM (titrated, usually from 46.1 µM), hits mostly inhibitors; also: nearly all actives have a fitted effect of over 55% in size
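HEK293T cells expressing luciferase-tagged ELG1 (2,000/well) received 5-Fluorouridine plus compound or DMSO for 16 hr at 37 °C. Luciferase was read by ONE-Glo luminescence after 30 min at room temperature.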
p53 reactivation: mutant p53 re-activation in reporter cells | 320,000 tested, 0.063% active | H1299 p53-A138V BP100-luciferase reporter, luminescence, 24 h | Potency, µM (series often up to 92.2 µM), usual class: activators | AID 504706; also: nearly all actives have a fitted effect of over 45% in size
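p53-null H1299 cells stably carrying temperature-sensitive p53-A138V and a BP100-luciferase reporter were pinned with compounds (4-point, 1:5 series) and held 24 hrs at 37 deg C. Luminescence was read 10 min after detection reagent.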
BRCA1 expr up: activators of BRCA1 expression; MCF7-BRCA1-FFLuc reporter, luminescence, 48 h; response scale: scaled: vehicle 0%, 10 µM genistein 100%; AID 624202; 380,000 tested, 1.1% active; Potency, µM (top dose mostly 46.1 µM), actives largely listed as activators; also: nearly all actives have a fitted effect of over 80% in size
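Luminescence from a BRCA1-driven firefly luciferase in MCF7 cells was read after 48 h compound exposure at 37 C. Data normalized against DMSO and a 10microM genistein activation control, then curve-fitted across the titration.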
RORgamma inh: inhibitors of mouse ROR gamma transcriptional activity. P51450. 310,000 tested, 5.4% active. Drosophila S2 Gal4-RORgamma UAS-luciferase reporter, 20 h. Potency, µM (top dose mostly 53.6 µM), usual class: inhibitors. AID 2551; also: nearly all actives have a fitted effect of over 60% in size
Target sequence (P51450 whole entry, looked up, the tested form may be a part): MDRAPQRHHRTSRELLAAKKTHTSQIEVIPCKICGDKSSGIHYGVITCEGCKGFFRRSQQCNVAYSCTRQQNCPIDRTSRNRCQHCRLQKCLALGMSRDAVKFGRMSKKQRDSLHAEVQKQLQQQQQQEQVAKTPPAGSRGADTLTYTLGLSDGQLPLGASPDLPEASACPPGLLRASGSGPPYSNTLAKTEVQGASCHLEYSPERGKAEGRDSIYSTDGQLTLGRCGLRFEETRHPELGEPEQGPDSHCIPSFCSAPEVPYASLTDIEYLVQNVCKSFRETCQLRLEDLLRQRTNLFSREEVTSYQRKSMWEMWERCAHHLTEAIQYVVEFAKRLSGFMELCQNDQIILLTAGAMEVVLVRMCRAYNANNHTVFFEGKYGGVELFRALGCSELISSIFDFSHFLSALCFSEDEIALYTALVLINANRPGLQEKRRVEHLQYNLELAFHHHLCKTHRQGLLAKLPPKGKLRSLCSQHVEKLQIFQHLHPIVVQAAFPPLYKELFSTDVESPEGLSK
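Schneider cells (Drosophila), stable Gal4 DBD–ROR gamma + UAS-luc; 1 hr cmpd preincubation; Cu2+ induction 700 uM final; 20 hr ambient; luminescence.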
Giardia kill: Giardia lamblia killing; Giardia lamblia trophozoite viability; activity change, % at 7.66 µM, hits read low; 340,000 tested, 0.15% active; in the data active = activity change below about -80%; inconclusive = between about -30% and that limit;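 also: parasites exposed to compound for two days anaerobically before the ATP read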
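Each well holds 100 Giardia trophozoites and compound. After two days (48 hrs) at 37 deg C in anaerobic conditions, ATP is quantified by luminescence.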
Of the large screens only hits and unclear results are named; the others gave an inactive call. Sampled rows, rich in hits. Any-hit rate of the full collection: about 7.6%. Unless noted, calls follow the shape of the dose curve; as a rule, active = well fitted curve in the direction sought with a large enough effect; inconclusive = small, poorly fitted or top-dose-only effect, or another doubt; inactive = no such curve, though single readings can be large; an effect the other way counts as inactive or inconclusive.

Fc1ccc(NC(=S)NC2CC3CCCC(C2)N3Cc2cccs2)cc1 (configuration not stated)	Gal4-VP16 FLuc inconclusive, RORgamma inh 10µM
C=CCn1c(SC(C)C(=O)NCc2ccc3c(c2)OCO3)nnc1C1CCCCC1 (configuration not stated)	ELG1 repair inh inconclusive
O=C(Cc1cccs1)Nc1ccc(-c2nc3ccccc3[nH]2)cc1	Gal4-VP16 FLuc inconclusive, ELG1 repair inh inconclusive, BRCA1 expr up 5.62µM
COc1ccc(C2NC(=O)NC3=C2CCc2ccccc23)cc1 (configuration not stated)	none
CCCOCC1CC(CCc2nc(=S)[nH][nH]2)C(=O)O1 (configuration not stated)	none
COc1cc(/C=N/NS(=O)(=O)c2ccccc2)c(OC)c(OC)c1	none
Fc1ccccc1CNC(=S)NCc1ccc(Cl)cc1	Gal4-VP16 FLuc inconclusive, RORgamma inh 7.9µM
O=C(Nc1nnc(CSCc2ccc(Cl)cc2)s1)c1cccc([N+](=O)[O-])c1	Gal4-VP16 FLuc 10µM, RORgamma inh 11µM
CCOC(=O)C(C)/C(C)=N\Nc1ccc([N+](=O)[O-])cc1[N+](=O)[O-] (configuration not stated)	RORgamma inh inconclusive
NC1=NCC(O)=C1c1nc2ccccc2[nH]1	RORgamma inh 11µM
Cc1ccc(CN(C(=O)c2ccccc2C)C2CCS(=O)(=O)C2)o1 (configuration not stated)	none (no result: Gal4-VP16 FLuc, p53 reactivation, RORgamma inh)
COc1ccc(Oc2ncc3nc(C)c(=O)n(Cc4cccc(OC)c4)c3n2)cc1	none (no result: ELG1 repair inh, p53 reactivation, BRCA1 expr up, Giardia kill)
Cc1ccc(C(=O)c2ncc[nH]2)cc1	ELG1 repair inh inconclusive, BRCA1 expr up 14µM (no result: Gal4-VP16 FLuc, RORgamma inh)
O=C(NC(c1ccc2ccccc2n1)c1cccs1)C1CCN(Cc2cccc(C(F)(F)F)c2)CC1 (configuration not stated)	none (no result: Gal4-VP16 FLuc, ELG1 repair inh, p53 reactivation, RORgamma inh, Giardia kill)
CC(C)(C)OC(=O)C[C@@H]1C/C=C\C[C@@H](CC(=O)N[C@@H](CO)Cc2ccccc2)C(=O)NC[C@@H](c2ccccc2)OC1=O	ELG1 repair inh 7.3µM (no result: Gal4-VP16 FLuc, RORgamma inh)
COc1ccc(C(=O)/C(=C\N(C)C)n2nc(C)cc2C)cc1	none
Cc1cccc(Cn2c(C(C)O)nc3ccccc32)c1 (configuration not stated)	p53 reactivation inconclusive
Cc1ccc(C(=O)NCCCc2ccccc2)c(Cl)c1	ELG1 repair inh inconclusive, BRCA1 expr up inconclusive, RORgamma inh 11µM (no result: p53 reactivation)
O=C(NNC(=O)c1ccccc1C(=O)O)c1ccc(O)cc1	Gal4-VP16 FLuc inconclusive, RORgamma inh 0.32µM
OCc1cn(-c2ccccc2)nc1-c1cc2ccccc2o1	Gal4-VP16 FLuc 11.2µM, ELG1 repair inh inconclusive, BRCA1 expr up 2.51µM, RORgamma inh inconclusive
Cc1cc(=O)[nH]c(N/N=C2/CCCC/C2=C\c2ccccc2)n1	Gal4-VP16 FLuc 18µM, ELG1 repair inh 8.2µM, RORgamma inh 6.3µM
CC(=O)c1cccc(NC(=S)NCCC2=CCCCC2)c1	Gal4-VP16 FLuc 7.08µM, p53 reactivation inconclusive, RORgamma inh 7.08µM
Cc1cccc(NC(=O)c2nc[nH]c2C(=O)NCCN(CCNC(=O)c2[nH]cnc2C(=O)Nc2cccc(C)c2)CCNC(=O)c2[nH]cnc2C(=O)Nc2cccc(C)c2)c1	none (no result: Gal4-VP16 FLuc, RORgamma inh)
O=C(N/N=C/c1cccs1)c1ccc2ccccc2c1	Gal4-VP16 FLuc 5.6µM, ELG1 repair inh inconclusive, RORgamma inh 4µM
CN(CCOc1ccc(Cl)cc1)C(=O)c1cc([N+](=O)[O-])ccc1N1CCOCC1	none (no result: Gal4-VP16 FLuc, RORgamma inh)
CCCc1nc(-c2ccc(-c3ccc(F)cc3)cc2)no1	ELG1 repair inh inconclusive, BRCA1 expr up 4µM
O=C(N/N=C/c1ccc([N+](=O)[O-])o1)c1ccccc1NS(=O)(=O)c1cccs1	ELG1 repair inh inconclusive, Giardia kill inconclusive
O=C(CCl)Nc1ccc(-c2ccccc2)cc1	Gal4-VP16 FLuc inconclusive, ELG1 repair inh inconclusive, RORgamma inh 25µM
Cc1cc2c(SCC(=O)N3CCN(c4ccccc4)CC3)ncnc2s1	ELG1 repair inh inconclusive (no result: Gal4-VP16 FLuc, RORgamma inh)
S=C(NCc1cccs1)Nc1cccc(Cl)c1	Gal4-VP16 FLuc inconclusive, RORgamma inh 20µM
COc1ccc2[nH]c(C)c(CCNC(=S)Nc3ccccc3C)c2c1	Gal4-VP16 FLuc inconclusive, RORgamma inh inconclusive
CC(=NC1CC1)c1c(-c2ccccc2)[nH]n(-c2nc3ccccc3s2)c1=O	Gal4-VP16 FLuc inconclusive, RORgamma inh 1.3µM
CCCNC(=S)Nc1ccc(F)cc1F	ELG1 repair inh 16.4µM, RORgamma inh inconclusive
C=CCN(CC=C)Cc1ccc(C(=O)OC)o1	ELG1 repair inh inconclusive
c1cc2c3c(cccc3c1)NC1(CCCC1)N2	none (no result: Gal4-VP16 FLuc, ELG1 repair inh, p53 reactivation, RORgamma inh)
O=C(COC(=O)c1cccc(-n2cnnn2)c1)c1ccc(Br)cc1	ELG1 repair inh inconclusive, p53 reactivation inconclusive (no result: Gal4-VP16 FLuc, RORgamma inh)
COc1ccccc1NS(=O)(=O)c1ccc(-c2cc(C)no2)s1	ELG1 repair inh inconclusive
CN1C(=O)C(C)(C)c2cc(S(=O)(=O)N3CCCC3C(=O)NCc3ccc(F)cc3)ccc21 (configuration not stated)	none (no result: p53 reactivation)
CCOC(=O)c1ncc2[nH]c3cccc(OC(C)C)c3c2c1C	Gal4-VP16 FLuc inconclusive, RORgamma inh 17.8µM (no result: ELG1 repair inh, p53 reactivation, BRCA1 expr up, Giardia kill)
COc1ccc(C(=O)Nc2nnc(S(=O)(=O)Cc3ccc(F)cc3)s2)cc1	none
CN(Cc1ccccc1)S(=O)(=O)c1nnc(NC(=O)c2ccccc2)s1	none
COc1ccc(C2CC(c3cccs3)=NN2C(=O)CN2CCCCC2)cc1 (configuration not stated)	none
Cc1ccc(C)c(OCCn2cc(/C=C(\C#N)C(=O)NCc3cccs3)c3ccccc32)c1	ELG1 repair inh 5.8µM
Clc1ccc(-c2ccc(CNCC3CCCO3)o2)cc1 (configuration not stated)	BRCA1 expr up 10µM
Cc1ccc(OCC(=O)NNc2c3ccccc3nc3ccccc23)cc1	Gal4-VP16 FLuc 13µM, ELG1 repair inh inconclusive, RORgamma inh 10µM
O=C(/C=C/c1ccc(N2CCCCC2)c([N+](=O)[O-])c1)c1ccc(O)cc1	Gal4-VP16 FLuc inconclusive, ELG1 repair inh inconclusive, RORgamma inh 11.2µM
CCC(=O)NCCc1nc2cc(NC(=O)COc3ccccc3)ccc2n1C	ELG1 repair inh inconclusive, p53 reactivation inconclusive, BRCA1 expr up 8.9µM
COc1ccc(/C(C)=N/NC(=S)NCCc2ccccc2)cc1	Gal4-VP16 FLuc 1.12µM, ELG1 repair inh inconclusive, RORgamma inh 0.282µM
Oc1ccc(Cl)cc1CNc1ccccn1	none (no result: p53 reactivation)
COCCn1c(=NC(=O)CSCC(=O)NC2CCCCC2)sc2cc(OC)ccc21	ELG1 repair inh inconclusive
N#CCC(=O)NNC(=S)NC(=O)C(c1ccccc1)c1ccccc1	ELG1 repair inh inconclusive
CCC[C@@H](CN1CCC[C@H]1CN1C(N)=NC[C@H]1CC(C)C)N1C[C@@H]([C@H](C)CC)N(CCc2ccc(Cl)c(Cl)c2)C1=N	none (no result: Gal4-VP16 FLuc, RORgamma inh)
